Results filed as inconclusive are left out. The source made the active and inactive calls. The call rests on the fitted dose curve.
Experiment: G protein-coupled receptor (GPCR) small molecule agonists, calcium flux assay: HEK293 wild type cell line counter screen (AID 1920065)
Conditions: HEK293 WT calcium flux, fluorescence, agonist mode; series mostly up to 57.6 µM; activation: at the top concentration
Procedure, shortened: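 Agonist mode; 18 h seeding at 37 C, 1 h dye load at 37 C; compounds pinned from DMSO, ATP as positive control; kinetic fluorescence 480/540 nm, 3 min, 1 s reads; 15 concentrations, triplicate.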
On the % scale 0 is the no-effect control and ±100 the full control effect.

| SMILES | activation |
| --- | --- |
| Cc1ccc(OC(=O)CC(C)C)cc1 | -0.13% (inactive) |
| Nc1ccn([C@@H]2O[C@H](CO)[C@@H](O)[C@@H]2O)c(=O)n1 | -0.548% (inactive) |
| CN1C(C(=O)Nc2ccccn2)=C(O)c2sccc2S1(=O)=O | 0.653% [at 26.5 µM] (inactive) |
| O=C(O)CO | -0.333% (inactive) |
| C=C(C)C(=O)OCCOCCOC(=O)C(=C)C | -1.19% (inactive) |
| O=C(Nc1cccc(Cl)c1)OCC#CCCl | 0.331% (inactive) |
| CCNC(=O)NCc1cccc(Cl)c1 | -2.42% [at 26.5 µM] (inactive) |
| O=C1CCCCCO1 | -0.148% (inactive) |
| COc1nc(C)nc(Cl)c1NC1=NCCN1 | -0.486% [at 26.5 µM] (inactive) |
| Cc1ccc(Cl)c(Nc2ccccc2C(=O)O)c1Cl | -0.534% [at 26.5 µM] (inactive) |
| CCOC(=O)CC(=O)c1ccccc1 | 0.458% (inactive) |
| CO/N=C(/C(=O)N[C@@H]1C(=O)N2C(C(=O)[O-])=C(C[n+]3ccn4ncccc43)CS[C@H]12)c1nsc(N)n1 | -0.838% [at 26.5 µM] (inactive) |
| O=C1CCCCC1C1CCCCC1 (stereo not given) | -1.18% (inactive) |
| N#Cc1ccccc1O | 0.0467% (inactive) |
| O=C1NCC2(CCN(CCc3ccccc3)CC2)O1 | 0.278% [at 26.5 µM] (inactive) |
| CN(C)C(=O)Nc1ccccc1 | -0.362% (inactive) |
| CC(C)CO | 0.544% (inactive) |
| CC[C@H]1OC(=O)[C@H](C)[C@@H](O[C@H]2C[C@@](C)(OC)[C@@H](O)[C@H](C)O2)[C@H](C)[C@@H](O[C@@H]2O[C@H](C)C[C@H](N(C)C)[C@H]2O)[C@](C)(O)C[C@@H](C)/C(=N\OCOCCOC)[C@H](C)[C@@H](O)[C@]1(C)O | 0.199% [at 26.5 µM] (inactive) |
| Nc1ccc(Oc2ccc(N)c(N)c2)cc1 | -0.0772% (inactive) |
| CC(C)COC(=O)CCCCC(=O)OCC(C)C | -2.13% (inactive) |

Experiment: p53 small molecule agonists, cell-based qHTS assay with human liver microsomes: qHTS cell viability counter screen (AID 1963579); further: nearly all actives have a fitted effect of over 45% in size
Conditions: p53RE-bla HCT-116 viability, ATP luminescence, 16 h, HLM; series mostly up to 66 µM; activity change, negative = cytotoxicity: at the top concentration
Procedure, shortened: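 Luminescent CellTiter-Glo read-out, 30 min at room temperature, gauged cytotoxicity in p53RE-bla cells exposed 16 h at 37 C to DMSO-dissolved compounds with metabolic activation by human liver microsomes and NADPH, each 0.5 mg/mL final.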

| SMILES | activity change, negative = cytotoxicity |
| --- | --- |
| Nc1ccccc1Nc1ccccc1 | -14.4% (inactive) |
| CC[C@H](C)C(=O)O[C@H]1C[C@H](O)C=C2C=C[C@H](C)[C@H](CC[C@@H](O)C[C@@H](O)CC(=O)O)[C@H]21 | 23.6% (inactive) |
| CC(=O)c1ccc2c(c1)Cc1ccccc1-2 | -1.26% (inactive) |
| Cn1c(=O)c2c(ncn2CC2OCCO2)n(C)c1=O | -11.1% [at 30.3 µM] (inactive) |
| C=CCc1cc(S(=O)(=O)c2ccc(O)c(CC=C)c2)ccc1O | 10.9% (inactive) |
| CCCCOc1ccc(CC(=O)NO)cc1 | 0% [at 30.3 µM] (inactive) |
| CC(C)=CC=O | 6.13% (inactive) |
| O=C(O)c1cccnc1Nc1cccc(C(F)(F)F)c1 | 6.47% [at 30.3 µM] (inactive) |
| O=C1CCc2cc(OCCCCc3nnnn3C3CCCCC3)ccc2N1 | 9.31% [at 30.3 µM] (inactive) |
| CCC(C)(C)OC | -0.262% (inactive) |
| CC(=O)CCC1=C(C)CCCC1(C)C | 8.01% (inactive) |
| CCN1CCN(C(=O)N[C@@H](C(=O)N[C@@H]2C(=O)N3[C@@H]2SC(C)(C)[C@H]3C(=O)O)c2ccccc2)C(=O)C1=O | -2.81% [at 30.3 µM] (inactive) |
| CCCCCC(C)O (stereo not given) | -5.23% (inactive) |
| CC(C)(C)C(O)/C=C/c1ccc2c(c1)OCO2 (stereo not given) | 10.7% [at 30.3 µM] (inactive) |
| CC1(C)O[C@@H]2C[C@H]3[C@@H]4C[C@H](F)C5=CC(=O)C=C[C@]5(C)[C@H]4[C@@H](O)C[C@]3(C)[C@]2(C(=O)CO)O1 | -2.71% [at 30.3 µM] (inactive) |
| C=C(C)C(=O)OCc1ccccc1 | -4.46% (inactive) |
| O=C(Cl)c1cccc([N+](=O)[O-])c1 | 6.03% (inactive) |
| CN1CC(=O)N2[C@H](c3ccc4c(c3)OCO4)c3[nH]c4ccccc4c3C[C@@H]2C1=O | -2.24% [at 30.3 µM] (inactive) |
| CCCc1nc(C)c2c(=O)[nH]c(-c3cc(S(=O)(=O)N4CCN(CC)CC4)ccc3OCC)nn12 | -2.39% [at 30.3 µM] (inactive) |
| COc1ccnc(CS(=O)c2nc3ccc(OC(F)F)cc3[nH]2)c1OC (stereo not given) | -15.1% [at 30.3 µM] (inactive) |

| SMILES | activity change, negative = cytotoxicity |
| --- | --- |
| Cc1ccc(OC(=O)CC(C)C)cc1 | -0.759% (inactive) |
| Nc1ccn([C@@H]2O[C@H](CO)[C@@H](O)[C@@H]2O)c(=O)n1 | 1.08% (inactive) |
| CN1C(C(=O)Nc2ccccn2)=C(O)c2sccc2S1(=O)=O | -0.22% [at 30.3 µM] (inactive) |
| O=C(O)CO | 0.16% (inactive) |
| C=C(C)C(=O)OCCOCCOC(=O)C(=C)C | 1.53% (inactive) |
| O=C(Nc1cccc(Cl)c1)OCC#CCCl | -4.46% (inactive) |
| CCNC(=O)NCc1cccc(Cl)c1 | 0.391% [at 30.3 µM] (inactive) |
| O=C1CCCCCO1 | 5.94% (inactive) |
| COc1nc(C)nc(Cl)c1NC1=NCCN1 | 13.4% [at 30.3 µM] (inactive) |
| Cc1ccc(Cl)c(Nc2ccccc2C(=O)O)c1Cl | 20.7% [at 30.3 µM] (inactive) |
| CCOC(=O)CC(=O)c1ccccc1 | -1.83% (inactive) |
| CO/N=C(/C(=O)N[C@@H]1C(=O)N2C(C(=O)[O-])=C(C[n+]3ccn4ncccc43)CS[C@H]12)c1nsc(N)n1 | -17.5% [at 30.3 µM] (inactive) |
| O=C1CCCCC1C1CCCCC1 (stereo not given) | -14.4% (inactive) |
| N#Cc1ccccc1O | -1.49% (inactive) |
| O=C1NCC2(CCN(CCc3ccccc3)CC2)O1 | 29.5% [at 30.3 µM] (inactive) |
| CN(C)C(=O)Nc1ccccc1 | 5.4% (inactive) |
| CC(C)CO | 6.81% (inactive) |
| CC[C@H]1OC(=O)[C@H](C)[C@@H](O[C@H]2C[C@@](C)(OC)[C@@H](O)[C@H](C)O2)[C@H](C)[C@@H](O[C@@H]2O[C@H](C)C[C@H](N(C)C)[C@H]2O)[C@](C)(O)C[C@@H](C)/C(=N\OCOCCOC)[C@H](C)[C@@H](O)[C@]1(C)O | 0.981% [at 30.3 µM] (inactive) |
| Nc1ccc(Oc2ccc(N)c(N)c2)cc1 | 0.38% (inactive) |
| CC(C)COC(=O)CCCCC(=O)OCC(C)C | -6.47% (inactive) |

From PubChem BioAssay (Tox21)
